For the assay, the target named is T1, CRBN, Q96SW2.
T1 chain: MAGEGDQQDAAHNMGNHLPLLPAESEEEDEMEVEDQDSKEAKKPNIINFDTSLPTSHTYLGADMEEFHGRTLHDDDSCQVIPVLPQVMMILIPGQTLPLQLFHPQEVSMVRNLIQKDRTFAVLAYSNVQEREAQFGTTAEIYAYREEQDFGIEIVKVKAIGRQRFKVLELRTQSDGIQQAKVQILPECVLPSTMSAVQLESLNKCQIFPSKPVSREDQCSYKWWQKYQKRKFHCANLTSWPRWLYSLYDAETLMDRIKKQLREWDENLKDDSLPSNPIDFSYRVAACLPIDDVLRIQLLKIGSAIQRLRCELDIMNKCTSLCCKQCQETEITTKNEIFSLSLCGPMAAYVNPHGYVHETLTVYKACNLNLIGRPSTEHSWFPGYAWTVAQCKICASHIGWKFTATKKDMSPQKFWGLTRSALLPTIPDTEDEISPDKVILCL
Description: log2 fold change of degron read counts, EGFP-low vs EGFP+ sorted cells (limma voom), compound-induced degradation; higher = more compound-induced degradation of the degron-EGFP fusion; degrons are variants of IKZF1/3 zinc finger 2; compound dose not given here. To be noted: Jurkat, 18 h.

Where [1] appears, read: compound: compound 19 (5-tert-butyl-thalidomide).
Where [2] appears, read: compound: compound 22 (5-morpholino-thalidomide).
[3] abbreviates: compound: compound 33 (diphenyl IMiD analogue).

Over roughly 8,300 sequences, “log2 fold change of degron read counts, EGFP-low vs EGFP+ sorted cells (limma voom), compound-induced degradation” has its median near -1.1; the highest 2% begin near 3.2. For the sample, the highest values were picked, then their nearest neighbours and some sequences at random.

We go through 8 sequences from the supplement of paper PMC12645437, “Orthogonal IMiD-Degron Pairs Induce Selective Protein Degradation in Cells” (ACS Chemical Biology, 2025).
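Further: pooled lentiviral library of zinc finger degron-EGFP fusions in mCherry-positive Jurkat cells, FACS-sorted after compound exposure, with degron abundance counted by next-generation sequencing.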

With FFCPICGRAFTQKGNLLRHIKL [46F_47F_49P_50I_52G_53R_54A_55F_67L_, Q9UKT9], the “log2 fold change of degron read counts” value reads like this: under setting [1], -0.764; under setting [2], -1.23; under setting [3], -0.0789; (compound: thalidomide) -1.31.

On to FICPVCGAYFTQKGNLLRHIKL [46F_47I_49P_50V_52G_53A_54Y_55F_67L_, Q9UKT9], for which the “log2 fold change of degron read counts” value reads like this: under setting [1], -0.575; under setting [2], 1.65; under setting [3], 1.98; (compound: thalidomide) 1.66.

FHCEVCGAWFTQKGNLLRHIKL [46F_47H_49E_50V_52G_53A_54W_55F_67L_, Q9UKT9]: the “log2 fold change of degron read counts” value was -1.47 under setting [1], -1.81 under setting [2], -0.825 under setting [3] and -1.89 (compound: thalidomide).

On to LDCEICGFICTQKGNLLRHIKL [46L_47D_49E_50I_52G_53F_54I_55C_67L_, Q9UKT9], for which the “log2 fold change of degron read counts” value is -0.803 under setting [1], -0.92 under setting [2], -0.72 under setting [3] and -0.457 (compound: thalidomide).

For the sequence LRCPICGFDCTQKGNLLRHIKL [46L_47R_49P_50I_52G_53F_54D_55C_67L_, Q9UKT9], the “log2 fold change of degron read counts” value under setting [1] was -1.49, the “log2 fold change of degron read counts” value under setting [2] is -1.07, the “log2 fold change of degron read counts” value under setting [3] amounted to 0.189 and the “log2 fold change of degron read counts” value (compound: thalidomide) is 0.67.

With LRCNQCGFACTQKGNLLRHIKL [46L_47R_49N_50Q_52G_53F_54A_55C_67L_, Q9UKT9], the “log2 fold change of degron read counts” value is -1.46 under setting [1], -1.7 under setting [2], -0.712 under setting [3] and -0.94 (compound: thalidomide).

For the sequence FWCDQCGAQFTQKGNLLRHIKL [46F_47W_49D_50Q_52G_53A_54Q_55F_67L_, Q9UKT9], the “log2 fold change of degron read counts” value is, setting by setting: under setting [1], 0.249; under setting [2], 2.32; under setting [3], -0.8; (compound: thalidomide) -1.65.

For FCCEICGHVFTQKGNLLRHIKL [46F_47C_49E_50I_52G_53H_54V_55F_67L_, Q9UKT9], the “log2 fold change of degron read counts” value under setting [1] was -2.85, the “log2 fold change of degron read counts” value under setting [2] is -3.23, the “log2 fold change of degron read counts” value under setting [3] was -2.09 and the “log2 fold change of degron read counts” value (compound: thalidomide) was -2.16.
